Among all 300,000 compounds or so, about 5,400 (1.8%) were called active. Entries that show only a call come without a potency. Roughly 28% stayed inconclusive and do not appear here. Calls come from the whole dose curve; tested in HEK293 cells. Only a selection was taken, and actives are over-represented in it overall.
Potency is the fitted concentration of half-maximal effect.

A short description of this experiment: qHTS for inhibitors of binding or entry into cells for Marburg Virus. The conditions noted are these: Marburg virus pseudotyped entry inhibition, cell reporter; series mostly up to 37.8 µM. A general note: In qHTS, concentration-response curves come from the screen itself.
`O=C(CCn1nnnc1CN1CCOCC1)N1CCC(c2ccccc2Cl)C1` (configuration not stated): the Potency result was “inactive”.

As for `CCOC(=O)c1ccc(N2C(=O)c3n[nH]c(C)c3C2c2ccc(O)c(OC)c2)cc1` (configuration not stated), the Potency entry is “inactive”.

Regarding `COC(=O)c1ccc(CSc2nc3ccccc3c(=O)n2-c2cccc(OC)c2)o1`, the Potency result was “inactive”.

In the case of `CCC1CCCCN1C(=S)Nc1ccc(S(=O)(=O)Nc2ncccn2)cc1` (configuration not stated), the Potency entry was “inactive”.

`COCC(=O)Nc1ccc(Br)cc1`: the Potency result was “inactive”.

`CCc1cc(C(=O)c2ccc(OC)cc2)c(NC(=O)CN2CCN(C)CC2)s1`: the Potency was 3.55 µM (active).

For `CC(C)(c1ccccc1)c1ccc(OCCN)cc1`, the Potency entry was “inactive”.

For `O=C(CCl)NNc1nc(-c2ccccc2)c2cc(Cl)ccc2n1`, the Potency is 6.31 µM (active).

For the compound `COc1ccc(CC(=O)NC(C)c2ccc(Cl)c(Cl)c2)cc1S(=O)(=O)N1CCOCC1` (configuration not stated), the Potency entry is “inactive”.

Consider `Cc1noc(C)c1CSCC(=O)N(CCC(C)C)c1c(N)n(Cc2ccccc2)c(=O)[nH]c1=O`, for which the Potency entry is “inactive”.

`Cc1ccc(S(=O)(=O)NCC(=O)NNC(=O)c2ccc(Br)cc2)cc1C`: the Potency result is “inactive”.

On to `CC1=NN(C(=O)CCc2ccccc2O)C(O)(C(F)(F)F)C1` (configuration not stated), for which the Potency result is “inactive”.

Consider `COc1ccc2oc(N)nc2c1`, for which the Potency entry was “inactive”.

For the compound `CCN1CCN(C(=O)c2ccc(CN(c3ccc(C)c(C)c3)S(C)(=O)=O)cc2)CC1`, the Potency entry is “inactive”.

On to `CCCCCC(=O)Nc1ccc(C(=O)N/N=C/c2ccc([N+](=O)[O-])cc2)cc1`, for which the Potency result was “inactive”.

With `CCOC(=O)c1sc2nc(CSc3ccccc3)[nH]c(=O)c2c1C`, the Potency is 8.91 µM (active).

For the compound `O=C(COC(=O)c1ccc(O)cc1O)NC(=O)c1ccccc1`, the Potency result was “inactive”.

Consider `COCCn1cnc2c1c(=O)n(Cc1ccc(Br)cc1)c(=O)n2Cc1ccccc1`, for which the Potency result was “inactive”.

For the compound `Cn1c(COc2ccccc2C(C)(C)C)nc2ccccc21`, the Potency entry is “inactive”.

Regarding `O=C(c1cccc(S(=O)(=O)N2CCOCC2)c1)N1CCOCC1`, the Potency entry was “inactive”.

Take `Cc1cc(C)nc(N/N=C/c2ccncc2)n1`: the Potency entry is “inactive”.

Take `COc1cccc(/C=N/Nc2ncc(C(F)(F)F)cc2Cl)c1O`: the Potency is 0.794 µM (active).

As for `O=C(CC(O)(C(F)(F)F)C(F)(F)F)Nc1ccc(Cl)c(Cl)c1`, the Potency was 3.26 µM (active).

Regarding `N#CC1=C(SCc2ccccc2)NC(=O)C(C#N)C12CCCC2` (configuration not stated), the Potency entry is “inactive”.

For `CN(Cc1ccccc1Cl)C(=O)C1CCC(=O)N(CCc2cccc(F)c2)C1` (configuration not stated), the Potency entry was “inactive”.

`CCOc1ccc(NC(=O)CN(C)C(=O)COc2cccc(CC)c2)cc1OCC`: the Potency result was “inactive”.

`C#CCOCCOCCOCCNc1nc(N2CCN(C(=O)Cn3cc(CCO)nn3)CC2)nc(N2CCN(C(=O)Cn3cc(CCCN=C(N)N)nn3)CC2)n1`: the Potency entry is “inactive”.

For the compound `O=C1c2cccc3c([N+](=O)[O-])ccc(c23)C(=O)N1CC1CCCO1` (configuration not stated), the Potency is 23.1 µM (active).

In the case of `CCOC(=O)CSC1=c2ccccc2=NC1c1cccs1` (configuration not stated), the Potency entry is “inactive”.

As to `C[N+](C)(CCCCCC[N+](C)(C)CCCN1C(=O)c2cccc3cccc(c23)C1=O)CCCN1C(=O)c2cccc3cccc(c23)C1=O`, the Potency is 5.01 µM (active).

Turning to `COc1cc2c(cc1OC)CN(C(C)C(=O)Nc1cccc(S(=O)(=O)N3CCOCC3)c1)CC2` (configuration not stated), the Potency result was “inactive”.

Regarding `CCC(C(=O)OCCN(CC)CC)c1ccccc1` (configuration not stated), the Potency result was “inactive”.

Regarding `O=C1N=CC(F)C(=O)N1` (configuration not stated), the Potency result was “inactive”.

Turning to `Cc1ccc(NS(=O)(=O)c2ccc(C)c(NC(=O)COc3ccc4ccccc4c3)c2)c(C)c1`, the Potency is 11.2 µM (active).

As for `COc1ccc(OCC(=O)NNC(=O)C2CCC2)cc1`, the Potency result was “inactive”.

For `O=C(CN(Cc1ccccc1)C(=O)CCC(=O)Nc1ccccn1)NCCc1ccccc1`, the Potency entry was “inactive”.

On to `Cc1c(CCO)c(=O)[nH]n1C(=O)c1c(F)cccc1F`, for which the Potency is 2.06 µM (active).

For the compound `Cc1ccc(NC(=O)C(C)OC(=O)C2CC3CCCC(C2)C3=O)cc1S(=O)(=O)N1CCOCC1` (configuration not stated), the Potency result is “inactive”.

In the case of `Cc1c(Cl)cccc1NC(=S)NCC(O)c1ccccc1` (configuration not stated), the Potency entry was “inactive”.

In the case of `O=C(O)c1cc2c(cc1NC(=O)c1c(F)cccc1Cl)OCCCO2`, the Potency entry was “inactive”.

As for `S=c1[nH]nc(-c2cccnc2)n1/N=C/C(Cl)=C\c1ccccc1`, the Potency entry was “inactive”.

Turning to `Cc1cnc(NC(=O)CSc2nnc(-c3ccc(Cl)cc3Cl)n2N)s1`, the Potency result was “inactive”.

Turning to `O=C(O)c1ccc(S(=O)(=O)c2ccccc2)s1`, the Potency result is “inactive”.

With `CCNC(=O)CCc1nc(-c2ccc(C)cc2)no1`, the Potency result was “inactive”.

In the case of `O=C(Cc1ccc(Br)cc1)N1CCN(c2ccccn2)CC1`, the Potency entry is “inactive”.

For the compound `O=C1C(=O)N(CCN2CCOCC2)[C@@H](c2ccccn2)/C1=C(/O)c1ccc(F)cc1`, the Potency result was “inactive”.

Turning to `Fc1ccc2[nH]c3c(N4CCN(Cc5ccc6c(c5)OCO6)CC4)ncnc3c2c1`, the Potency was 8.91 µM (active).

With `CCS(=O)(=O)Nc1ccc(C(=O)NCCSc2ccccc2)cc1`, the Potency result was “inactive”.

With `O=C(NCCN1CCOCC1)c1cc(-c2cccs2)nc2ccccc12`, the Potency entry was “inactive”.

On to `Cn1c(CNC(=O)C(C)(C)C)nc2ccccc21`, for which the Potency result was “inactive”.

As for `CCCCN(C(=O)c1ccc(C)o1)c1c(N)n(CCCC)c(=O)[nH]c1=O`, the Potency entry is “inactive”.

For the compound `O=C(CCCCCNC(=O)c1ccccc1)N/N=C/c1ccccc1`, the Potency result is “inactive”.

On to `CC(C)OC(=O)c1ccc(NCc2cc(O)ccc2O)cc1Cl`, for which the Potency is 2.24 µM (active).

As for `COc1cccc(-c2nnc(NC(=O)c3ccc(S(=O)(=O)N(CC(C)C)CC(C)C)cc3)o2)c1`, the Potency was 1.26 µM (active).

For `O=C1CCc2cc(S(=O)(=O)Nc3ccc(C(F)(F)F)cc3)cc3c2N1CC3`, the Potency result was “inactive”.

Turning to `O=c1c2cc3c(=O)n(CC4CCCO4)c(=O)c3cc2c(=O)n1CC1CCCO1` (configuration not stated), the Potency entry was “inactive”.

Turning to `COc1cc(C)ccc1OCC(=O)OCC(=O)c1ccc[nH]1`, the Potency entry is “inactive”.

Regarding `Cc1ccc(NNC(=O)c2cccs2)cc1Cl`, the Potency is 6.31 µM (active).

For `COCCCNCCOCCOc1ccc(Cl)cc1Br`, the Potency was 11.6 µM (active).

For `O=C(CN1CCN(c2ccccn2)CC1)Nc1ccc(Br)cc1`, the Potency entry was “inactive”.

On to `OCc1ccc(-c2ccccc2)c(-c2ccccc2)c1`, for which the Potency result was “inactive”.

On to `Cc1nn(-c2ccccc2)c2c1[C@@H](c1ccc(F)cc1F)C(C#N)=C(N)O2`, for which the Potency result is “inactive”.

As for `COC(=O)Nc1ccc(S(=O)(=O)Nc2cc(OC)nc(OC)n2)cc1`, the Potency entry is “inactive”.

In the case of `COc1ccccc1C(=O)OCC(=O)Nc1cccc(S(=O)(=O)NC2=NCCCCC2)c1`, the Potency result was “inactive”.

For `CCOc1ccc(CCNC(=O)c2ccc3c(c2)sc2nc(-c4ccc(F)cc4)cn23)cc1OCC`, the Potency is 2.51 µM (active).

With `Cc1cc(O)c(Sc2ccccc2)c(=O)o1`, the Potency entry is “inactive”.

Regarding `O=C(CSc1nc(C2CC2)nc2ccccc12)Nc1cccc(O)c1`, the Potency entry was “inactive”.

With `Cc1ccc(-c2cn3cc([N+](=O)[O-])ccc3n2)cc1`, the Potency was 3.66 µM (active).

On to `CC(C)CO/N=C1\C[C@@H](O)[C@@H](O)[C@@H]2[C@@H]3C(=O)N(C[C@@H]4CCCO4)C(=O)[C@@H]3CC[C@@H]12`, for which the Potency result is “inactive”.

Turning to `Cc1noc(C)c1COC(=O)c1cc2ccccc2cc1O`, the Potency result was “inactive”.

In the case of `COc1ccc2c(c1O)-c1cccc3c1[C@@H](C2)N(C)CC3`, the Potency is 1 µM (active).

Take `COc1ccc(Cl)cc1NS(=O)(=O)c1cccc(C(=O)NC2CCC(O)CC2)c1` (configuration not stated): the Potency entry is “inactive”.

Take `COc1cc(C=NNC(=O)c2cccnc2)ccc1OC(=O)c1ccccc1F`: the Potency entry was “inactive”.

Take `CC(C)CN1CC(C)C(=O)N(c2ccccc2)C1=S` (configuration not stated): the Potency result is “inactive”.

As for `CN1CCC[C@@H]1CCO[C@](C)(c1ccccc1)c1ccc(Cl)cc1`, the Potency was 9.2 µM (active).

Take `CCN(CC)c1ccc(/C=N/Nc2nc(C)cc(=O)[nH]2)cc1`: the Potency entry was “inactive”.

On to `COc1cccc(N(C(=O)CNC(=O)c2ccco2)C(C(=O)NC2CCCCC2)c2cccnc2)c1` (configuration not stated), for which the Potency entry is “inactive”.

Take `C=CCNc1ncnc2ccc(Br)cc12`: the Potency result was “inactive”.

As to `CCOc1ccc(CCNC(=O)COC(=O)c2ccc(F)c(S(=O)(=O)N3CCOCC3)c2)cc1OCC`, the Potency result was “inactive”.

`CCOc1cccc(-c2nnc(SCC(=O)NC3CC3)n2C)c1`: the Potency entry is “inactive”.

On to `OC1CCCN(c2ncnc3c2nnn3Cc2c(F)cccc2Cl)C1` (configuration not stated), for which the Potency was 10 µM (active).

In the case of `CCC(=O)Nc1ccccc1N1CCN(S(C)(=O)=O)CC1`, the Potency result was “inactive”.

For `O=C(Nc1ccccc1)c1ccc(NC(=O)c2cccs2)cc1`, the Potency result is “inactive”.

For `O=C(c1ccccc1F)N1CCC(c2nc3c(nnn3Cc3cccc(F)c3)c(=O)[nH]2)CC1`, the Potency entry is “inactive”.

For the compound `Cc1c(CCO)c(=O)n(-c2ccccc2)n1S(=O)(=O)c1ccc(F)cc1`, the Potency entry was “inactive”.

On to `Cc1cccc(C(=O)N[C@H](C(=O)NCc2cccs2)C(C)C)c1`, for which the Potency entry is “inactive”.

Turning to `CCCc1cc(=O)[nH]c(SCC(=O)Nc2ccc(C(=O)Nc3ccccc3OC)cc2)n1`, the Potency entry is “inactive”.

As for `CCc1ccccc1NC(=O)NCCN1CCCCC1`, the Potency entry is “inactive”.

In the case of `O=C(NC1CCCC1)C(c1ccco1)N(C(=O)c1ccco1)c1ccc(F)cc1` (configuration not stated), the Potency result is “inactive”.

Turning to `O=C(c1ccccc1)C(O)(CN1CCCCC1)c1ccccc1` (configuration not stated), the Potency result was “inactive”.

Regarding `Oc1cccc(CCc2ccccn2)c1`, the Potency result is “inactive”.

Consider `Nn1c(SCC(=O)Nc2ccc3c(c2)CCC3)nnc1C1CC1`, for which the Potency entry was “inactive”.

Regarding `Cc1cc(C)c2cc(CN(Cc3nnnn3Cc3ccc(F)cc3)C3CCCC3)c(=O)[nH]c2c1`, the Potency entry is “inactive”.

For the compound `COc1cc(/C=C2/C(=O)NN(c3ccc(F)cc3)C2=O)cc([N+](=O)[O-])c1O`, the Potency was 3.55 µM (active).

As for `O=C(NNC(=S)Nc1ccccc1)c1cccc(S(=O)(=O)N2CCOCC2)c1`, the Potency entry was “inactive”.

Turning to `CC(=O)NCCC(=O)Nc1nc(-c2ccc3c(c2)OCCO3)cs1`, the Potency entry is “inactive”.

Regarding `OCC1(CCc2ccccc2)CCN(Cc2ccc3nsnc3c2)CC1`, the Potency entry was “inactive”.

Consider `COC(=O)CC=C[C@@H](C)[C@H](NC(=O)OCC(Cl)(Cl)Cl)c1ccc2ccccc2c1`, for which the Potency entry is “inactive”.

`C/C(=N/OC(=O)c1ccc(Br)cc1)c1ccc(C)cc1`: the Potency result is “inactive”.

In the case of `COc1ccccc1CN1CCNC(=O)C1CC(=O)N(C)CC1CCOCC1` (configuration not stated), the Potency entry was “inactive”.

As to `CSCCC(NS(=O)(=O)/C=C/c1ccccc1)C(=O)N1CCC(C)CC1` (configuration not stated), the Potency entry is “inactive”.

In the case of `c1ccc(-c2nnc(N3CCOCC3)c3ccccc23)cc1`, the Potency result was “inactive”.

Values taken from PubChem BioAssay AID540276 (National Center for Advancing Translational Sciences (NCATS), 2011).
